Data from ChEMBL document CHEMBL3433997, “St. Jude Leishmania screening dataset” (2016).

Tests used:
Assay type in all cases: functional
[1] = biological target: Solute carrier family 2, facilitated glucose transporter member 1 (Homo sapiens) (UniProt P11166); assay: ST_JUDE_LEISH: Cytotoxicity at 2uM final concentration against transgenic Leishmania Mexicana promastigotes LmGLUT1 that are glucose transport deficient and complemented with the human glucose transporter GLUT1. Activity is measured by DNA content using SYBR green in vitro
[2] = biological target: Hexose transporter 1 (Plasmodium falciparum) (UniProt O97467); assay: ST_JUDE_LEISH: Cytotoxicity at 2uM final concentration against transgenic Leishmania Mexicana promastigotes LmPfHT that are glucose transport deficient and complemented with the Plasmodium falciparum hexose transporter. Activity is measured by DNA content using SYBR green in vitro
[3] = biological target: Glucose transporter (Leishmania mexicana) (UniProt O61059); assay: ST_JUDE_LEISH: Cytotoxicity at 2uM final concentration against transgenic Leishmania Mexicana promastigotes LmGT2 that are glucose transport deficient and complemented with the L. Mexicana glucose transporter 2. Activity is measured by DNA content using SYBR green in vitro

Sequence of Solute carrier family 2, facilitated glucose transporter member 1 (Homo sapiens) (P11166 whole entry): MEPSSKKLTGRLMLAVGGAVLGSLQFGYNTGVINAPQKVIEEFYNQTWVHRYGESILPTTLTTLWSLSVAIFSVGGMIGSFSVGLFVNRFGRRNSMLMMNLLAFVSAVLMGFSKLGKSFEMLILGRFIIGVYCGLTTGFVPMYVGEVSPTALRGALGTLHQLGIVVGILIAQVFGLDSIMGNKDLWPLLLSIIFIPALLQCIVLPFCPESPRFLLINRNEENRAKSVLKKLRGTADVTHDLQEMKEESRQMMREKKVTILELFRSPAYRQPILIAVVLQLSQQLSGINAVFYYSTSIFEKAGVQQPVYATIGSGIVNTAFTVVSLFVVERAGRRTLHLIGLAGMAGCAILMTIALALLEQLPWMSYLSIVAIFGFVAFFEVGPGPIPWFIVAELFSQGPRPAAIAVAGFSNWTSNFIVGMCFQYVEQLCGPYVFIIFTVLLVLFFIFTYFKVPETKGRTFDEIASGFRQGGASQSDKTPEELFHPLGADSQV

Row | SMILES | inhibition [1] | inhibition [2] | inhibition [3]
1 | O=c1cc(NCCCNCc2ccc(C(F)(F)F)c(F)c2)[nH]c2ccccc12 | 0.24% | 0.58% | -0.68%
2 | Cc1ccc(NC(=O)Nc2ccc(Cl)c(C(F)(F)F)c2)cc1-c1ccc(C(=O)Nc2ccncc2)cc1 | 3.55% | 2.27% | 3.98%
3 | CCOc1cc(Cc2cnc(N)nc2N)cc(OCC)c1OCCCCC(=O)OC | 4.55% | 0.23% | 0.19%
4 | O=C(NCCCc1ccccc1)c1csc(C2CCCN(C(=O)c3ccc(O)c(-c4ccccc4)c3)C2)n1 (configuration not stated) | 2.11% | 0.46% | -4.23%
5 | O=C(/C=C/c1ccc(Cl)c(Cl)c1)NCCCCN1CCCN(C(=O)Nc2ccc(Cl)c(Cl)c2)CC1 | -2.19% | 0.32% | -1.91%
6 | O=C(CNC(=O)c1ccc(O)cc1)Nc1ccc(-c2cccc(-c3nc4cc(C(F)(F)F)ccc4[nH]3)c2)cc1 | 8.61% | 8.61% | 8.38%
7 | Oc1ccc(-c2ccccc2)cc1CN1CCCCC1 | 4.4% | 5.51% | -0.56%
8 | C[C@@H](Oc1cc(-n2cnc3cc(SCCN4CCN(C)CC4)ccc32)sc1C(N)=O)c1ccccc1Cl | 35.4% | 40.9% | 23.6%
9 | Cc1cc(C(=O)NCc2ccc(-c3c(C)noc3C)cc2)n(-c2ccccc2)n1 | 4.79% | 4.63% | 3.34%
10 | Cc1cc(NCCC(=O)Nc2ccccc2)nc(NCCOc2ccccc2)n1 | -0.01% | -0.67% | -1.58%
11 | O=C(NC1CCCCC1)N(Cc1cccc(-c2ccc(CNCc3ccc4c(c3)OCO4)cc2)c1)C1CCN(Cc2ccccc2)CC1 | 8.67% | 5.99% | 3.16%
12 | Fc1cccc(C=NN=c2cc[nH]c3ccccc23)c1 | 9.03% | 6.41% | 6.88%
13 | CCOc1cc(C(=O)NCCN(CC)c2cccc(C)c2)ccc1-c1nc2cc(Cl)ccc2[nH]1 | 3.14% | 1.88% | 1.84%
14 | Cc1nc(N)nc(N)c1C#CC1CCCC1 | 5.81% | 6.82% | 2.76%
15 | Oc1cc(NC[C@@H]2CCC[C@@H]2NCc2ccc(Cl)c(Cl)c2)nc2ccccc12 | 9.21% | 8.79% | 7.45%
16 | COC(=O)c1ccc(N2CCN(CCCCNC(=O)c3ccc(NC(=O)c4ccc(Cl)cc4)cc3)CC2)c(OC)c1 | 0.45% | 1.46% | 1.51%
17 | COc1nc2c(CCN3CC[C@H](NCc4cc(C#N)c5c(c4)CCO5)[C@H](O)C3)ccnc2cc1F | 8.01% | 8.15% | 0.58%

Row | SMILES | inhibition [1] | inhibition [2] | inhibition [3]
18 | CCCOc1ccc(NC(=O)c2cccs2)cc1Cl | 10% | 8.57% | 9.7%
19 | CN1CCN(Cc2cccc(-c3ccc4c(Nc5ccc(Oc6ccccc6)cc5)ccnc4c3)c2)CC1 | 12.9% | 17% | 18.6%
20 | O=S(=O)(c1cccc2cccnc12)N1CCN(C2CCCCC2)CC1 | 8.16% | 8.51% | 7.83%
21 | CC(=O)Nc1ccc(NC(=O)c2cc(-c3ccc(C)cc3O)n[nH]2)cc1 | -0.23% | 7.7% | 0.4%
22 | NCc1ccc(CNCc2cccc(-c3ccc(-c4nc5ccccc5[nH]4)cc3)c2)cc1 | 13.5% | 11.8% | 12.4%
23 | NC(=O)c1sc(-n2cnc3ccccc32)cc1OCc1ccccc1[N+](=O)[O-] | 8.87% | 7.21% | 6.48%
24 | COc1ccc(NC(=O)Nc2ccc(C)c(-c3ccc(C(=O)NCCN4CCCC4)cc3)c2)cc1 | -1.56% | -2.24% | -2.87%
25 | CCN(CC)c1ccc2nc(N)nc(N)c2c1 | 8.53% | 16.5% | 7.56%
26 | Cc1cc(N[C@@H](Cc2ccccc2)C(=O)NCCCOC(C)C)nc(NCCc2ccc(F)cc2)n1 | 5.75% | 2.58% | 0.38%
27 | COc1ccc(-c2nc3c4ccccc4c4ccc(I)cc4c3[nH]2)cc1 | 5.22% | 2.48% | 2.32%
28 | Cc1cc(N[C@@H](CC(C)C)C(=O)NCc2cccs2)nc(NCCc2ccccc2)n1 | 7.7% | 5.79% | 5.49%
29 | COCCN1CCN(Cc2ccc(-c3ccc(-c4nc5cc(F)ccc5[nH]4)cc3)cc2)CC1 | 6.74% | 3% | 0.87%
30 | c1csc(-c2nc(N3CCCCC3)ncc2-c2ccsc2)n1 | 4.57% | 4.73% | 2.33%
31 | Cc1ccc(OCC2CCN(c3ncc(C(=O)NC4CC4)cc3Cl)CC2)cc1 | -0.74% | -2.55% | 0.52%
32 | NOCCCOc1ccccc1 | 0.04% | -0.12% | 0.73%
33 | N#Cc1ccc(N(CCOc2ccc(Cl)c(F)c2)Cc2ccccc2C(F)(F)F)cc1C(F)(F)F | 3.18% | 0.42% | -1.25%
34 | O=C(NCCN1CCCC1)c1cccc(-c2ccc(-c3nc4cc(F)ccc4[nH]3)s2)c1 | 2.21% | 2.37% | 3.1%
